TbPYK inhibitor = qHTS of Trypanosoma Brucei Inhibitors | TbPYK enzyme, Kinase-Glo Plus ATP luminescence, 45 min | pyruvate kinase (Trypanosoma brucei), Q57TT1 | AID 624173, 2012 | actives 0.12% (n = 410,000) | Potency, µM (top dose mostly 76.8 µM), actives largely listed as inhibitors; note: nearly all actives have a fitted effect of over 50% in size
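Readout: single end-point luminescence (Kinase-Glo Plus, 10 min). Reaction conditions were TbPYK/substrate plus 130 uM ADP, 45 min at RT, pH 7.2 TEA buffer. No-enzyme wells served as controls, and data were normalized before concentration-response fitting.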
Giardia FBPA inh-1 = qHTS Assay for Inhibitors of Fructose-1,6-bisphosphate Aldolase from Giardia Lamblia | A8B2U2 | purified Giardia FBPA | Potency, µM (series often up to 59.6 µM), most hits filed as inhibitors | actives 0.71% (n = 290,000); note: nearly all actives have a fitted effect of over 55% in size
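Giardia FBPA (40 nM reagent) was preincubated 10 min at RT with compound (up to 57.5 uM final), then substrate plus GAPDH/TPI/NAD/arsenate coupling system with diaphorase/resazurin was added; resorufin fluorescence (525/598 nm) was read after 20 min.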
SARS PLP yeast = qHTS of Yeast-based Assay for SARS-CoV PLP; S. cerevisiae expressing SARS-CoV PLpro, growth rescue; Potency, µM (titrated, usually from 32.9 µM), hits mostly activators; actives 0.19% (n = 330,000); calls by dose curve; note: nearly all actives have a fitted effect of over 55% in size
LmPK inh = qHTS Assay for Inhibitors of Leishmania Mexicana Pyruvate Kinase (LmPK); Q27686; purified LmPK, Kinase-Glo ATP luminescence, 1 h; Potency, µM (doses to about 57.5 µM), actives largely listed as inhibitors; actives 0.37% (n = 290,000); AID 1721, 2009
Target sequence (Q27686 whole entry, looked up): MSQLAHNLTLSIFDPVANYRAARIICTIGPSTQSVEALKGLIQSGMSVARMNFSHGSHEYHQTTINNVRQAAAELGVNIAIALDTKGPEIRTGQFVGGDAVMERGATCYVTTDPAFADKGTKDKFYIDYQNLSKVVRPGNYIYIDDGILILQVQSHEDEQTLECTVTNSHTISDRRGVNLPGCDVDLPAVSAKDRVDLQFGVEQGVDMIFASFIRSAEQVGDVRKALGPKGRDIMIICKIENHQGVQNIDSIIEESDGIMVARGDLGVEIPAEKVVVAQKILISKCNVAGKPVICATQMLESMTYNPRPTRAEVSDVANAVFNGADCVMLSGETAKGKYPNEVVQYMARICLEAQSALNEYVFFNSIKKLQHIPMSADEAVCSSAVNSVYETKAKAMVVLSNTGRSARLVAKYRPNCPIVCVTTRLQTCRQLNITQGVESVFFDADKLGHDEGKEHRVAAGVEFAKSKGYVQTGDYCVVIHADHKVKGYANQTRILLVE
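ATP generated from ADP (0.1 mM) and PEP (0.5 mM) by 0.1 nM LmPK over 1 h at room temperature (pH 7.2 imidazole buffer) was detected by coupled luciferase luminescence. Values were normalized to uninhibited and no-enzyme wells.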
RE007 growth inh = qHTS Assay for Inhibitors of the HIV-1 protein Vpr | Potency, µM (titrated, usually from 92.2 µM), hits mostly inhibitors | AID 651644, 2012 | actives 0.21% (n = 360,000) | S. pombe RE007 Vpr strain, BacTiter-Glo ATP luminescence, 24 h; active = well fitted falling curve with a large enough effect; inconclusive = small, poorly fitted or top-dose-only effect; inactive = no such curve, though single readings can be large or run the other way; note: nearly all actives have a fitted effect of over 50% in size
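Fission yeast RE007 carrying one integrated HIV-1 vpr copy, seeded at OD 0.01 in PMG+AL medium with 23 nL pinned compound. Grown 24 h at 30 degrees; viability read by BacTiter-Glo luminescence after 5 min.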
Giardia growth = qHTS Assay for Inhibitors of Fructose-1,6-bisphosphate Aldolase from Giardia Lamblia: Giardia lamblia growth inhibition | Potency, µM (series often up to 57.5 µM), actives largely listed as inhibitors | AID 2785, 2010 | shares compounds with Giardia FBPA inh-1 | actives 5% (n = 1,500) | Giardia lamblia trophozoite growth inhibition;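 note: trophozoites exposed to compound for 48 h at 37 °C; nearly all actives have a fitted effect of over 70% in size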
Mammalian tox = qHTS Assay for Inhibitors of Fructose-1,6-bisphosphate Aldolase from Giardia Lamblia: Mammalian cellular toxicity. shares compounds with Giardia FBPA inh-1. mammalian cell viability counter-screen, qHTS. Potency, µM (top dose mostly 57.5 µM), actives largely listed as inhibitors. actives 4% (n = 1,500);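 note: Chinese hamster ovary cells used as mammalian cytotoxicity surrogate; viability measured as cellular ATP by luminescence; compound exposure lasted 48 h before reading; nearly all actives have a fitted effect of over 60% in size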
Giardia FBPA inh-2 = qHTS Assay for Inhibitors of Fructose-1,6-bisphosphate Aldolase from Giardia Lamblia: Primary screen confirmation; AID 2787, 2010; purified Giardia aldolase enzyme activity, qHTS; actives 5% (n = 1,500); shares compounds with Giardia FBPA inh-1; Potency, µM (highest dose often 57.5 µM), hits mostly inhibitors; note: nearly all actives have a fitted effect of over 45% in size
Rabbit FBPA inh = qHTS Assay for Inhibitors of Fructose-1,6-bisphosphate Aldolase from Giardia Lamblia: Rabbit FBPA Selectivity | Rabbit muscle FBPA enzyme inhibition, selectivity counter-screen | Potency, µM (highest dose often 57.5 µM), actives largely listed as inhibitors | actives 4% (n = 1,500) | shares compounds with Giardia FBPA inh-1; note: nearly all actives have a fitted effect of over 60% in size
GAPDH coupling = qHTS Assay for Inhibitors of Fructose-1,6-bisphosphate Aldolase from Giardia Lamblia: Coupling assay counterscreen confirmation; Potency, µM (highest dose often 57.5 µM), most hits filed as inhibitors; shares compounds with Giardia FBPA inh-1; GAPDH coupling enzyme counterscreen, biochemical, qHTS; actives 6% (n = 1,500); note: nearly all actives have a fitted effect of over 55% in size
Numbers stand for hits; n = inactive; u = inconclusive; x = not tested or not shown; [ ] = another dose, or the depositor's remark. Rows were chosen to be rich in hits. Some 1.1% of all compounds tested hit in one or more screens of this group. Unless noted, calls come from the whole dose curve; as a rule, active = well fitted curve in the direction sought with a large enough effect; inconclusive = small, poorly fitted or top-dose-only effect, or another doubt; inactive = no such curve, though single readings can be large; an effect the other way counts as inactive or inconclusive.

SMILES	TbPYK inhibitor	Giardia FBPA inh-1	SARS PLP yeast	LmPK inh	RE007 growth inh	Giardia growth	Mammalian tox	Giardia FBPA inh-2	Rabbit FBPA inh	GAPDH coupling
O=C(Nc1nc(-c2ccccn2)cs1)c1ccccc1-n1cnnn1	u	7.92µM	n	n	n	20µM	u	n	n	u
CCn1c(CSc2nnc(-c3cccnc3)n2-c2ccccc2C)nc2cc(C(=O)O)ccc21	x	7.9µM	n	n	x	n	n	u	n	n
Cc1cccc(C(=O)Nc2nnc(C3=COCCO3)o2)c1	n	17.7µM	n	n	n	u	n	n	n	n
CCn1c(CSc2n[nH]c(N)n2)nc2cc(C(=O)O)ccc21	n	16µM	n	n	n	n	n	n	n	n
Cc1oc(C)c2c(=O)ccc3c(c12)OC(N)=C(C#N)C3c1ccccc1 (stereo unspecified)	n	n	n	n	n	x	x	x	x	x
CC(C)(C)N1C(=O)[C@H]2[C@H]3[C@H](O)[C@H](O)C/C(=N/OCc4ccccc4)[C@H]3CC[C@@H]2C1=O	x	n[12.9 µM]	x	x	x	x	x	x	x	x
COc1cc(/C=C2\SC(c3ccc(C)cc3)=NC2=O)cc(OC)c1O	u	14µM	n	u	n	u	n	14µM	u	u
O=S(=O)(Nc1cccc2ccccc12)c1cccs1	n	x	n	n	n	x	x	x	x	x
O=C(c1ccc(Br)cc1)N1CCN(Cc2ccccc2)CC1	n	n	n	n	n	x	x	x	x	x
COCC(=O)OC/C(O)=C(\C#N)c1nc2ccccc2[nH]1	n	15.8µM	n	n	n	n[10.4 µM]	u	n	n	n
CCN1CCN(C(=S)c2ccc(Br)cc2)CC1	u	x	u	n	n	x	x	x	x	x
Cc1ccc(S(=O)(=O)NCCc2cn3c(C)csc3n2)cc1	n	x	x	x	x	x	x	x	x	x
Cn1ccnc1P(=S)(c1nccn1C)c1nccn1C	n	7.94µM	n	n	n	n	n	n	n	n
CCNC(=S)N1CCN(Cc2ccccc2)CC1	n	u	n	n	n	x	x	x	x	x
COc1ccc(CN2CCN(C(=O)c3cccc(OC)c3OC)CC2)cc1OC	n	20µM	n	n	n	n	n	n	n	n
CC(C)C(=O)OC/C(O)=C(\C#N)c1nc2ccccc2[nH]1	n	19.9µM	n	n	n	n[10.4 µM]	n	n	n	n
O=C(O)c1cc(Br)ccn1	n	15.8µM	n	n[11.5 µM]	n	n[10.4 µM]	n	n	n	n
CCCC(=O)OC/C(O)=C(\C#N)c1nc2ccccc2[nH]1	n	u	n	n	n	x	x	x	x	x
CCOC(=O)c1ccc(N=Nc2c(C)[nH]n(-c3ccccc3)c2=O)cc1	n	10µM	n	n	n	u	n	n	n	n
S=C(c1ccc(Br)cc1)N1CCN(Cc2ccccc2)CC1	u	14µM	n	n	n	u	n	u	u	u
Cc1onc(-c2c(Cl)cccc2Cl)c1C(=O)NC(=S)N1CCOCC1	n	3.97µM	n	n	n	n	u	n	n	n
Cc1ccc(C(=O)Nc2nc(-c3ccccn3)cs2)o1	n	12.6µM	n	n	n	u	u	n	n	n
Cn1c(=O)c2c(ncn2Cc2ccc(Cl)cc2)n(C)c1=O	n	n	n	n	n	x	x	x	x	x
CC(=O)N(C)c1ccc(N=Nc2c(C)[nH]n(-c3ccccc3)c2=O)cc1	n	4.47µM	n	n	n	n	n	n	n	n
CCOC(=O)N1CCN(C(=S)NC(=O)c2c(-c3c(Cl)cccc3Cl)noc2C)CC1	u	n	n	n	n	x	x	x	x	x
SMILES	TbPYK inhibitor	Giardia FBPA inh-1	SARS PLP yeast	LmPK inh	RE007 growth inh	Giardia growth	Mammalian tox	Giardia FBPA inh-2	Rabbit FBPA inh	GAPDH coupling
CCCn1cnc2c(=S)nc(N)[nH]c21	u	4.5µM	n	n	n	n	n	u	n	n
Cc1ccc(C(C[N+](=O)[O-])c2c(N)n(C)c(=O)n(C)c2=O)cc1 (stereo unspecified)	n	n	n	n	u	x	x	x	x	x
CCOC(=O)c1c(S(=O)(=O)N2CCC(C(=O)N3CCN(c4cc(C)ccc4C)CC3)CC2)c(C)n(C)c1C	n	x	x	x	x	x	x	x	x	x
Cc1ccc(C2=NC(=O)/C(=C/c3cc(O)c(O)c(Br)c3)S2)cc1	u	16µM	6.3µM	n	n	n[10.4 µM]	n	n	n	n
COc1ccc(OC)c(CC2C(=O)Nc3ccc(Br)cc32)c1 (stereo unspecified)	n	x	x	x	x	x	x	x	x	x
COc1ccc(/C=N/Nc2nncn2N)cc1Br	n	u	n	n	u	x	x	x	x	x
Cc1ccc(C(=O)c2cn(Cc3ccc(Cl)cc3)c3nc(C)ccc3c2=O)cc1	n	x	n	x	x	x	x	x	x	x
Nn1c(SCC(=O)Nc2cccc(C(F)(F)F)c2)nncc1=O	n	25.1µM	n	n	n	n[10.4 µM]	n	n	n	n
O=C(CN1C(=O)COc2ccc(S(=O)(=O)N3CCCC3)cc21)N1CCN(c2ccc(F)cc2)CC1	n	x	x	x	x	x	x	x	x	x
O=C1c2ccccc2C(=O)c2c1ccc(O)c2O	n	n	x	x	u	x	x	x	x	x
CN(c1ccccc1)S(=O)(=O)c1ccc(C(=O)Nc2nnc(C3=COCCO3)o2)cc1	n	11.2µM	n	n	n	u	n	n	n	n
O=[N+]([O-])c1cc(C(F)(F)F)cc([N+](=O)[O-])c1Sc1n[nH]c(C(F)(F)F)n1	u	17.7µM	n	n	n	u	n	n	n	n
O=C(CN1CCN(c2ccc(F)cc2)CC1)NCc1ccc(F)cc1	n	n	n	n	n	x	x	x	x	x
CC1CCN(C(=O)Cn2c(-c3cccs3)cc3cc(Cl)ccc32)CC1	n	x	x	x	x	x	x	x	x	x
CCCCn1cnc2c(=S)nc(N)[nH]c21	n	7.1µM	n	n	n	n	n	n	n	n
COc1ccc(C2C(C#N)=C(N)N(c3cccnc3)C3=C2C(=O)CC(C)(C)C3)cc1OC (stereo unspecified)	n	14µM	n	n	u	n	n	n	n	n
O=C(N=Nc1c(O)[nH]c2ccccc12)c1cc(NS(=O)(=O)c2cccs2)cc(NS(=O)(=O)c2cccs2)c1	n	n	n	n	n	x	x	x	x	x
CCC(=O)O[C@@](Cc1ccccc1)(c1ccccc1)[C@H](C)CN(C)C	n	x	x	x	x	x	x	x	x	x
Oc1ccc(C(=S)N2CCN(Cc3ccccc3)CC2)cc1	u	18µM	n	n	n	n	n	n	n	n
O=C(O)c1ccc2cccc(O)c2n1	n	2.2µM	n	n	n	u	n	u	n	u
